Assay results: PubChem BioAssay (NCATS)
Results filed as inconclusive are left out. The source made the active and inactive calls. The call rests on the fitted dose curve; in most records, active means well fitted curve in the direction sought with a large enough effect; inconclusive means small, poorly fitted or top-dose-only effect, or another doubt; inactive means no such curve, though single readings can be large; an effect the other way counts as inactive or inconclusive.

Assay: qHTS of pediatric cancer cell lines to identify multiple opportunities for drug repurposing: Confirmatory screen for Rh18 cells (AID 1347125)
Details: Rh18 rhabdomyosarcoma cells, viability; series mostly up to 45.9 µM; activity change, negative = cytotoxic: at the top concentration
Procedure, shortened: (§1)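 Cells (500-1,000/well) in growth media were settled 5 h at 37 degrees C, then given compounds for 48 h. Viability was read as CellTiter-Glo luminescence. Primary runs used MIPE at 11 points (0.78 nM-46 µM) and NPC at 8 points (0.59 nM-46 µM); follow-ups used 11 points.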
Further: nearly all actives have a fitted effect of over 55% in size.
On the % scale 0 is the no-effect control and ±100 the full control effect; potency means the concentration at half of the fitted maximal effect.

SMILES | Potency | activity change, negative = cytotoxic
COc1cccc2c1C(=O)c1c(O)c3c(c(O)c1C2=O)C[C@@](O)(C(=O)CO)C[C@@H]3O[C@H]1C[C@H](N)[C@@H](O)[C@H](C)O1 | 0.585 µM (active) | –
O=C(NC1CC1)c1cccc(-c2ccc3c(NC(=O)C4CC4)n[nH]c3c2)c1 | – | -16.3% (inactive)
COc1cc(O)c2c(c1)C1OC1C[C@H](O)[C@H](O)C(=O)C=CC[C@H](C)OC2=O (some centres not stated) | 18.5 µM (active) | –

Assay: qHTS of pediatric cancer cell lines to identify multiple opportunities for drug repurposing: Confirmatory screen for Rh30 cells (AID 1347126)
Details: Rh30 rhabdomyosarcoma cell viability; series mostly up to 45.9 µM; activity change, negative = cytotoxic: at the top concentration
Procedure, shortened: as §1

SMILES | activity change, negative = cytotoxic | Potency
COc1ccc(C[C@@H](C)[C@@H](C)Cc2ccc(OC)c(OC)c2)cc1OC | -8.93% (inactive) | –
CC(=O)N1CCN(c2ccc(OCc3nn(C)c(C)c3-c3cccc4c(CCCOc5cccc6ccccc56)c(C(=O)O)n(Cc5cccnc5)c34)cc2)CC1 | -25.2% (inactive) | –
COc1cccc2c1C(=O)c1c(O)c3c(c(O)c1C2=O)C[C@@](O)(C(=O)CO)C[C@@H]3O[C@H]1C[C@H](N)[C@H](OC2CCCCO2)[C@H](C)O1 (some centres not stated) | 10.9% (inactive) | –
N#Cc1c(NC(=O)c2cccc3ccccc23)sc2c1CCCC2 | -8.94% (inactive) | –
CNC(=O)c1ccc(Nc2cc(Nc3ccccc3S(=O)(=O)C(C)C)c3cc[nH]c3n2)nc1 | – | 4.14 µM (active)
CCOc1cc2ncc(C#N)c(Nc3ccc(OCc4ccccn4)c(Cl)c3)c2cc1NC(=O)C=CCN(C)C | – | 5.85 µM (active)
C=C1C(=CC=C2CCC[C@]3(C)[C@@H]([C@H](C)CCCC(C)(C)O)CC[C@@H]23)C[C@@H](O)C[C@@H]1O | 0.631% (inactive) | –
O=C(NCc1ccccc1)[C@H](Cc1ccccc1)NC(=O)[C@@H]1O[C@@H]1C(=O)NCCc1ccc(O)cc1 | -22.3% (inactive) | –
CC(=O)O[C@@]12CO[C@H]1C[C@H](O)[C@@]1(C)C(=O)[C@H](O)C3=C(C)[C@@H](OC(=O)C(O)[C@@H](NC(=O)OC(C)(C)C)c4ccccc4)C[C@@](O)([C@@H](OC(=O)c4ccccc4)[C@@H]21)C3(C)C (some centres not stated) | -51.5% (inactive) | –
